# Assay outcomes (PubChem)
# An excerpt weighted towards active compounds, which were near 2.5% of everything screened.
# MEKK3 PB1 HTS: raises or lowers MEK5 binding to the human MEKK3 PB1 domain. binding response (% of control), % at 10 µM. hit rate 1.4% among 290,000. Q99759. bead-based flow cytometry, Alexa488-MEK5 binding to MEKK3; actives lie on both sides; 0 = blocked by unlabeled MEK5, 100 = vehicle. AID 1529;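 active = binding response more than 3 SD above or below the average of its plate-row segment, actives on both sides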;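 note: Alexa488 bead fluorescence after subtracting the streptavidin-only scavenger bead signal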
# Target sequence (Q99759 whole entry, looked up, the tested form may be a part): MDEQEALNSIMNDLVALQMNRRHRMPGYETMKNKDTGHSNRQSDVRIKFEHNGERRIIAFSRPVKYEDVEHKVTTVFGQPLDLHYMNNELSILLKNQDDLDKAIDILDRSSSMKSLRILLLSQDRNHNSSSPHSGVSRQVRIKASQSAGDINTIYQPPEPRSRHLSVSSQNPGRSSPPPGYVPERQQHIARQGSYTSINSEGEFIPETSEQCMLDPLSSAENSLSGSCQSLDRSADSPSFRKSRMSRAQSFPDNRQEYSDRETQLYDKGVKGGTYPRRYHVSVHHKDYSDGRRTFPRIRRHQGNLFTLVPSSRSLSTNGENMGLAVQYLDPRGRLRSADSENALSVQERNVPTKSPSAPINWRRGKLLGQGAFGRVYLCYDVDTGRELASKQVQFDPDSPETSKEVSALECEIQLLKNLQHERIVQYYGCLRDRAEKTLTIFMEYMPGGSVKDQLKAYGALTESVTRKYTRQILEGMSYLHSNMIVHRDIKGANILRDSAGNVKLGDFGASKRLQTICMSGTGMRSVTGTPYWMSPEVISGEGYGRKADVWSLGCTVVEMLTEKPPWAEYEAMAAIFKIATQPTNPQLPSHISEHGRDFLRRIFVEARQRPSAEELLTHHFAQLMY
# MEKK2 mut-MEK5: signal of MEK5 binding to mutant human MEKK2 PB1 domain | bead flow cytometry, Alexa488-MEK5 binding to MEKK2 mutant | AID 1530 | hit rate 0.35% among 290,000 | percent response, % at 10 µM; in the data active = percent response above about 24%, passing the limit was not always enough
# MEKK2 WT-MEK5: raises or lowers MEK5 binding to wildtype human MEKK2 PB1 domain; Q9Y2U5; bead flow cytometry, Alexa488-MEK5 binding to MEKK2 WT; actives lie on both sides; binding response (% of control), % at 10 µM; hit rate 1.1% among 290,000; in the data active = binding response below about 67% or above about 130%
# GRK2 inh: human GRK2 inhibition via aptamer displacement; P25098; bead flow cytometry, FAM-aptamer displacement from GRK2; inhibition of aptamer binding, % at 10 µM; hit rate 0.59% among 330,000; AID 488847;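 active = inhibition of aptamer binding above 40%, roughly 3 SD of noise, on plates passing a quality check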;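 note: median bead fluorescence of bound FAM aptamer so fluorescent compounds give negative values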
# GRK2 inh confirm: human GRK2 inhibition confirmation, cherry pick 1; shares compounds with GRK2 inh; bead-bound GRK2, FAM-aptamer displacement, flow cytometry; aptamer displacement, % at 10 µM; hit rate 4% among 2,000; AID 504451;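 active = aptamer displacement above 40%, near three times the noise of non-fluorescent compounds, on plates passing quality checks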;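 note: negative values mostly reflect intrinsic compound fluorescence rather than true enhancement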
# Aptamer quench: quenches fluorescent RNA aptamer, GRK2 hit artifact; shares compounds with GRK2 inh; 110 tested, under 10 active; Fluorescent RNA aptamer beads, quenching, flow cytometry; stronger effect = higher value; fluorescence change (kMESF span), kMESF (concentration not given with the values); AID 504521;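 active = compounds whose bead fluorescence drops by more than 37 kMESF across the dose range, marking them as dye quenchers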
# Aptamer quench SP: counter-screen for GRK2 aptamer inhibitors: fluorescent aptamer quenchers | shares compounds with GRK2 inh | Carboxyfluorescein RNA aptamer on beads, flow cytometry quenching; stronger effect = lower value | fluorescence response (% of DMSO), % at 10 µM | 2,000 tested, under 10 active | AID 504580;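 active = compounds that quench the bead-bound fluorescent RNA probe, cutting fluorescence to under half of the solvent control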;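 note: counterscreen run without GRK2 so only probe quenching by compound is measured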
# GRK2 CP2: confirmation of human GRK2 inhibitors binding RNA aptamer site | shares compounds with GRK2 inh | bead-bound GRK2, FAM-aptamer displacement, flow cytometry | inhibition of aptamer binding, % at 10 µM | 360 tested, under 10 active | AID 504782;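 active = inhibition of aptamer binding above 40%, about triple the noise seen with nonglowing compounds, on plates passing quality control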;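 note: negative values mostly come from compounds that fluoresce themselves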
# Aptamer quench3: counter-screen for GRK2 aptamer inhibitors: fluorescent aptamer quenchers; AID 504819; Streptavidin beads, FAM-RNA aptamer fluorescence quenching, flow cytometry; 25 tested, under 10 active; change in fluorescence (kMESF span), kMESF (concentration not given with the values); shares compounds with GRK2 inh;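 active = compounds quenching the bead-bound labeled aptamer, with fluorescence dropping by more than 37 kMESF over the dose range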
# FAM quench SP: counter-screen for GRK2 binding hits: quenchers of fluorescent RNA aptamer; shares compounds with GRK2 inh; carboxyfluorescein RNA aptamer beads, flow cytometry quenching; stronger effect = lower value; fluorescence response vs DMSO, % at 10 µM; 360 tested, under 10 active; AID 588494;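 active = response vs DMSO under 50%, meaning signal dropped by over half, treated as fluorescence quencher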;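 note: labelled aptamer on streptavidin beads without GRK2 as a quench counter-screen; 100% = bead fluorescence of DMSO wells and lower means quenching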
# FAM quench PS1: aptamer fluorescence quenching in GRK2 powder counter-screen; shares compounds with GRK2 inh; Bead-bound FAM RNA aptamer fluorescence quenching, flow cytometry; stronger effect = lower value; fluorescence ratio to DMSO, % at 11.1 µM; 35 tested, under 10 active; AID 588496;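 active = compounds that dim the fluorescent label, raw bead signal shifting by over 33 units between lowest and highest dose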
# Starred values were filed as active, the others as inactive; . = no result shown.
SMILES,MEKK3 PB1 HTS,MEKK2 mut-MEK5,MEKK2 WT-MEK5,GRK2 inh,GRK2 inh confirm,Aptamer quench SP,others
Cc1ccc(C)c(N2CCN(C(=O)c3ccc(N4CCOCC4)c([N+](=O)[O-])c3)CC2)c1,97,0,94,4,.,.,
Cc1ccc(SCc2c(C(=O)N/N=C/c3ccccc3)nnn2-c2nonc2N)cc1,111,10,103,1,.,.,
CCOC(=O)c1c(NC(=O)c2cccs2)sc2c1CCC2,88,-1,92,1,.,.,
COc1ccc(CCNC(=O)COc2ccc(S(=O)(=O)N3CCOCC3)cc2C)cc1,96,-6,97,0,.,.,
CCOc1ccc(S(=O)(=O)N2CCOCC2)cc1NC(=O)c1ccccc1F,102,0,102,1,.,.,
COc1ccc(S(=O)(=O)CCC(=O)Nc2ccc(OC)cc2OC)cc1,95,7,106,4,.,.,GRK2 CP2=-7;FAM quench SP=102
Cc1ccc(CCNC(=O)CCS(=O)(=O)c2ccc(Br)cc2)cc1,100,-3,99,3,0,100,Aptamer quench=9.3;FAM quench PS1=102
Cc1cccc(CCNC(=O)CCS(=O)(=O)c2ccc(Br)cc2)c1,83,-13,77,1,2,104,FAM quench PS1=101
COC(=O)Cn1c(CN2CCOCC2)nc2c1c(=O)[nH]c(=O)n2C,110,8,108,34,-2,100,
CC(Nc1cccc(C(=O)NC2CC2)c1)c1nnc(-c2ccccc2)o1 (stereo not given),.,.,.,4,0,97,
COC(=O)c1ccccc1NC(=O)COC(=O)C1CCCCC1,96,-3,99,4,.,.,
O=C(CCN1C(=O)/C(=C/c2ccccc2)SC1=S)NC1CCS(=O)(=O)C1 (stereo not given),99,3,98,4,.,.,
O=C(Nc1ccccc1-c1ccccc1)c1cccc(C(F)(F)F)c1,94,2,93,0,.,.,
CC(C)Cc1nc2c(nnn2Cc2ccccc2F)c(=O)[nH]1,88,-4,87,2,.,.,
CN1CCc2c(sc3c2C(=O)NC(c2cccs2)N3)C1 (stereo not given),103,7,104,1,.,.,
Cc1ccc(NC(=O)C2CCCO2)c(Br)c1 (stereo not given),.,.,.,0,.,.,
O=C(Nc1ccccc1Cc1ccccc1)c1oc2ccccc2c1COc1ccccc1,100,1,98,22,.,.,
COc1ccc(C(=O)N/C(=C\c2ccccc2)C(=O)Nc2cccc(C(=O)O)c2)cc1,100,0,102,90*,1,105,
Cn1cnc(NCc2ccccc2)c1[N+](=O)[O-],102,4,98,1,.,.,
O=C(NC1CCCCCC1)C(=O)NC1CC1,90,-2,99,1,.,.,
CC(c1nc2ccccc2c(=O)[nH]1)N1CCN(C)CC1 (stereo not given),103,6,106,0,.,.,GRK2 CP2=3;FAM quench SP=104
Cc1noc(C)c1NC(=O)N(C)C[C@@H]1Oc2ccc(NC(=O)CCC(F)(F)F)cc2CC(=O)N([C@@H](C)CO)C[C@@H]1C,.,.,.,0,.,.,
COC(=O)NCC(c1ccco1)N1CCN(c2ccc(OC)cc2)CC1 (stereo not given),100,4,109,0,.,.,
COc1cccc(C2=NOC(C(=O)NCc3ccc(F)cc3)C2)c1 (stereo not given),.,.,.,3,.,.,
O=C(Cc1ccc(Cl)cc1)NC1CCCN(Cc2ccccc2F)C1 (stereo not given),103,8,105,0,.,.,
SMILES,MEKK3 PB1 HTS,MEKK2 mut-MEK5,MEKK2 WT-MEK5,GRK2 inh,GRK2 inh confirm,Aptamer quench SP,others
CCCn1c(SC(C)C(=O)NCC2CCCO2)nc2sc3c(c2c1=O)CCC3 (stereo not given),.,.,.,1,.,.,GRK2 CP2=-8;FAM quench SP=98
O=C(COC(=O)/C=C/c1ccco1)NCc1ccccc1Cl,99,-2,97,3,.,.,
Cc1cccc(N2CCN(C(=O)c3ccc(Cl)c(S(=O)(=O)N4CCc5ccccc5C4)c3)CC2)c1C,96,-2,101,0,.,.,
COCc1nnc(NC(=O)CCS(=O)(=O)c2ccccc2)s1,100,-5,91,6,7,98,
Cc1c(NC(=O)Nc2ccccc2[N+](=O)[O-])c(=O)n(-c2ccccc2)n1C,101,2,104,13,1,101,
O=C(Nc1nc2c(ccc3ccccc32)s1)c1ccco1,110,2,102,0,.,.,GRK2 CP2=5;FAM quench SP=101
O=C(CCc1ccc(Oc2cc([N+](=O)[O-])cc([N+](=O)[O-])c2)cc1)NC1CCCC1,105,-1,102,99*,2,92,
Cc1cccc(N(Cc2ccccc2)C(=O)CSC(C)C(=O)Nc2cc(C)on2)c1 (stereo not given),.,.,.,1,.,.,
CN1C(C(=O)NCc2cccc(C(F)(F)F)c2)CC2Cn3c(nc4cc5ccccc5cc43)C21 (stereo not given),96,2,95,0,.,.,
Cc1occc1-c1nnc(SCC(=O)N2CCOCC2)n1CCc1ccccc1,113,5,111,0,.,.,
Cc1cc(Cl)cc(C)c1OCCCCCn1ccnc1,103,4,113,0,.,.,
COc1ccc([N+](=O)[O-])cc1NC(=O)CCS(=O)(=O)c1ccc(Br)cc1,97,-5,103,54*,33,102,Aptamer quench=-7.6;Aptamer quench3=1.9;FAM quench PS1=97
C#CCOc1ccccc1/C=N/NC(=O)c1ccccc1OCc1ccccc1,100,3,99,5,.,.,
O=[N+]([O-])c1ccc(-c2cn3nc(-c4ccccc4)c(-c4ccccc4)nc3n2)cc1,101,4,75,42*,28,107,
CN(C)c1cc(-c2ccccc2)nc(-c2ccccc2)n1,106,4,111,4,.,.,
C#CCOCCOCCOCCNc1nc(N2CCOCC2)nc(N2CCN(C(=O)CCCCCCCCCCNC(=O)[C@H](CO)n3cc(CCCSC)nn3)CC2)n1,.,.,.,50*,-5,99,
COc1ccc(CC(=O)NC(c2ccccc2)c2ccc(C)cc2)c(OC)c1 (stereo not given),105,0,100,1,.,.,
